PubChem BioAssay (NCATS)
Records with an inconclusive call do not appear. Active and inactive are the calls of the source. Calls follow the shape of the dose curve; as a rule, active = well fitted inhibition curve with a large enough effect; inconclusive = small, poorly fitted or top-dose-only effect, or effect the other way; inactive = flat fitted curve, though single readings scatter.

These compounds were tested against ATP-dependent 6-phosphofructokinase (Trypanosoma brucei brucei) (UniProt O15648) (assay: qHTS Assay to Find Inhibitors of T. brucei phosphofructokinase: hit validation (AID 492961;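 also: luminescence reports ADP formed as PFK phosphorylates fructose-6-phosphate with ATP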)). Details: T. brucei PFK, ADP-Glo luminescence; series mostly up to 51.4 µM.
Sequence of ATP-dependent 6-phosphofructokinase (Trypanosoma brucei brucei) (O15648 whole entry, looked up): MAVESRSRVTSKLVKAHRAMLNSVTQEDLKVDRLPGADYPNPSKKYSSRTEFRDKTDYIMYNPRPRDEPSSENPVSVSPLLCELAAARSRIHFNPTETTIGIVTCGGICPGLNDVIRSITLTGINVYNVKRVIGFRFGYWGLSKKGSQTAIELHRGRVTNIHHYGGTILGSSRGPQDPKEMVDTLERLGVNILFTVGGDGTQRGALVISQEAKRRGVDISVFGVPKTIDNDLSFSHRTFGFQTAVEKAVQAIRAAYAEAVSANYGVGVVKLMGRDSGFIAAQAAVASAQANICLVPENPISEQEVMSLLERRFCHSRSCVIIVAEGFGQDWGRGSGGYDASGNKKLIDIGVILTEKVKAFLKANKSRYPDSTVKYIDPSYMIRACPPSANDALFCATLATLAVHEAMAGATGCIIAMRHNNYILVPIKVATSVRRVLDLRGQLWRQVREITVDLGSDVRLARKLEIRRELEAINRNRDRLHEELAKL
Summary of the method: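 PFK 1.25 nM, F6P 0.5 mM, ATP 0.1 mM, MgCl2 5 mM, 0.1 M TEA pH 8.0, Tween20 0.01%, BSA 0.1%; 45 min RT. ADP-Glo two-step detection, luminescence. qHTS titration; curve fitting with curve-class categorization.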

For `CCn1cc(C(=O)O)c(=O)c2cnc(N3CCCC3)nc21`, which outcome is on record?
The outcome was “inactive”.

How did the outcome turn out when `CN(C)C(=S)SC(=S)N(C)C` was run?
Its outcome is “inactive”.

With `NCCc1ccn[nH]1` as the compound, how does the outcome read?
The outcome was “inactive”.

How did the outcome turn out when `CN1C(CCl)Nc2cc(Cl)c(S(N)(=O)=O)cc2S1(=O)=O` (configuration not stated) was run?
The outcome was “inactive”.

`COc1c(C)c2c(c(O)c1C/C=C(\C)CCC(=O)O)C(=O)OC2` was tested. Which outcome did it give?
Its outcome is “inactive”.

For `CC(=O)N/N=C/c1ccc([N+](=O)[O-])o1`, which outcome is on record?
The outcome was “inactive”.

With `C[C@@H]1C[C@H]2[C@@H]3CCC4=CC(=O)C=C[C@]4(C)[C@@]3(F)[C@@H](O)C[C@]2(C)[C@H]1C(=O)CO` as the compound, how does the outcome read?
Its outcome is “inactive”.

For `Cc1c(C)n(Cc2ccccc2)c2ccc(C(=O)OCCN(C)C)cc12`, which outcome is on record?
The outcome was “inactive”.

How did the outcome turn out when `CC/C(=C(/CC)c1ccc(O)cc1)c1ccc(O)cc1` was run?
Its outcome is “inactive”.

Which outcome does the source give for `CC1=C(C(=O)OC(C)C)C(c2cccc([N+](=O)[O-])c2)C(C(=O)OC2CN(C(c3ccccc3)c3ccccc3)C2)=C(N)N1` (configuration not stated) here?
Its outcome is “inactive”.

`CO/N=C1\CN(c2nc3c(cc2F)c(=O)c(C(=O)O)cn3C2CC2)CC1CN` (configuration not stated) was tested. Which outcome did it give?
The outcome was “inactive”.

For `C[C@]12CCC(=O)C=C1CC[C@H]1[C@@H]3CC[C@](O)(C(=O)CO)[C@@]3(C)C[C@H](O)[C@@]12F`, which outcome is on record?
Its outcome is “inactive”.

`Cc1c(F)c(N2CCNC(C)C2)cc2c1c(=O)c(C(=O)O)cn2C1CC1` (configuration not stated) was tested. Which outcome did it give?
The outcome was “inactive”.

How did the outcome turn out when `O=c1ccc2ccccc2o1` was run?
Its outcome is “inactive”.

Which outcome does the source give for `Cc1c(C(N)=O)cc([N+](=O)[O-])cc1[N+](=O)[O-]` here?
Its outcome is “inactive”.

With `C#C[C@]1(O)CC[C@H]2[C@@H]3CCc4cc(OC5CCCC5)ccc4[C@H]3CC[C@@]21C` as the compound, how does the outcome read?
Its outcome is “inactive”.

How did the outcome turn out when `CCCCCCC[N+](CC)(CC)CCCCc1ccc(Cl)cc1` was run?
Its outcome is “inactive”.
